# Counter-ions that a name gives are not always drawn.
# What was measured:
# Conditions in all cases: compound concentration in added solution (µM; 5 µl added to 20 µl cells): 10; 18 h
# A431 [1] = assay: LBPA endosome anti-LBPA integrated intensity (sum per cell), Z-score; higher = more LBPA staining
# Method in brief: (§1)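 After 18 h on 5 µl of 10 µM compound solution in duplicate 384-well imaging plates, HeLa MZ or A431 cells, seeded at 3,500 per well in 20 µl, were fixed with 4% PFA. They were then labelled with 6C4 anti-LBPA antibody, filipin, propidium iodide and CellTracker green, and four 20× fields were recorded per well. Integrated LBPA or filipin intensity per cell, whole-cell or within LBPA endosomes, came from MetaXpress segmentation and was normalised to Z-scores in AcuityXpress.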
# HeLa MZ [2] = assay: as above
# Method in brief: as §1
# A431 [3] = assay: whole-cell filipin (free cholesterol) integrated intensity, Z-score; higher = more cholesterol staining
# Method in brief: as §1
# HeLa MZ [4] = assay: as above
# Method in brief: as §1
# A431 [5] = assay: filipin (cholesterol) integrated intensity within LBPA endosomes, Z-score; higher = more cholesterol in LBPA endosomes
# Method in brief: as §1
# HeLa MZ [6] = assay: as above
# Method in brief: as §1
Structure (SMILES),LBPA endosome anti-LBPA integrated intensity (z-score) (A431 [1]),LBPA endosome anti-LBPA integrated intensity (z-score) (HeLa MZ [2]),whole-cell filipin (z-score) (A431 [3]),whole-cell filipin (z-score) (HeLa MZ [4]),filipin (z-score) (A431 [5]),filipin (z-score) (HeLa MZ [6])
CC1(C)S[C@@H]2[C@H](NC(=O)[C@H](N)c3ccccc3)C(=O)N2[C@H]1C(=O)OC1OC(=O)c2ccccc21 (stereo partly drawn) [Talampicillin hydrochloride],-0.446,0.322,-0.121,0.482,-0.392,-0.35
CC1(C)OC(=O)NC1=O [Dimethadione],-0.345,0.802,-0.303,-0.0416,-0.341,-0.341
c1cnc(N2CCN(Cc3ccc4c(c3)OCO4)CC2)nc1 [Piribedil hydrochloride],0.161,1.95,0.544,1.93,-0.00283,1.55
CCN(CC)CCNC(=O)c1cc(S(C)(=O)=O)ccc1OC [Tiapride hydrochloride],-0.48,0.333,-0.576,-0.522,-0.565,-0.513
O=S(=O)(O)c1cc(O)ccc1O [Ethamsylate],-0.297,0.237,0.0355,-0.226,-0.436,-0.57
CC(=O)O[C@H]1C[C@@H]2CC[C@@H]3[C@H](CC[C@@]4(C)[C@H]3C[C@H]([N+]3(C)CCCCC3)[C@@H]4OC(C)=O)[C@@]2(C)C[C@@H]1N1CCCCC1 [Vecuronium bromide],-0.413,0.00655,0.0669,-0.181,-0.445,-0.215
CC1CS(=O)(=O)CCN1/N=C/c1ccc([N+](=O)[O-])o1 (stereo not drawn) [Nifurtimox],-0.541,-0.54,0.0023,-0.211,-0.444,-0.628
Nc1ccc(S(=O)(=O)Nc2ncccn2)cc1 [Sulfadiazine],-0.494,-0.985,-0.718,-0.987,-0.481,-0.62
NS(=O)(=O)c1cc(C(=O)O)cc(N2CCCC2)c1Oc1ccccc1 [Piretanide],-0.606,-1.16,-0.2,0.517,-0.411,-0.576
Nc1ccc(S(=O)(=O)Nc2ccnn2-c2ccccc2)cc1 [Sulfaphenazole],-0.541,-1.02,-0.89,-1.05,-0.533,-0.671
CC(=O)S[C@@H]1CC2=CC(=O)CC[C@]2(C)[C@H]2CC[C@@]3(C)[C@@H](CC[C@@]34CCC(=O)O4)[C@H]12 [Spironolactone],-0.583,-0.535,-0.744,-0.849,-0.526,-0.689
C[C@@H]1C[C@H]2[C@@H]3C[C@H](F)C4=CC(=O)C=C[C@]4(C)[C@@]3(F)[C@@H](O)C[C@]2(C)[C@@]1(O)C(=O)CO [Flumethasone],-0.341,-0.862,-0.0225,0.117,-0.194,-0.317
Nc1ccc(/N=N/c2ccccc2)c(N)n1 [Phenazopyridine hydrochloride],-0.183,0.466,-0.169,-0.724,-0.32,-0.502
CC/C(=C(\c1ccccc1)c1ccc(OCCN(C)C)cc1)c1ccccc1 [Tamoxifen citrate],2.11,0.441,0.819,0.438,2.05,2.47
CCC(=O)O[C@]1(C(=O)CCl)[C@@H](C)C[C@H]2[C@@H]3CCC4=CC(=O)C=C[C@]4(C)[C@@]3(F)[C@@H](O)C[C@@]21C [Clobetasol propionate],-0.343,-0.845,0.00699,-0.332,-0.266,-0.465
CC(C)(O)c1ccccc1CC[C@@H](SCC1(CC(=O)O)CC1)c1cccc(/C=C/c2ccc3ccc(Cl)cc3n2)c1 [Montelukast],-0.42,0.903,-0.0363,0.0687,-0.415,-0.392
NC[C@@H]1O[C@H](O[C@H]2[C@@H](O)[C@H](O[C@@H]3[C@@H](O)[C@H](N)C[C@H](N)[C@H]3O[C@H]3O[C@H](CO)[C@@H](O)[C@H](O)[C@H]3N)O[C@@H]2CO)[C@H](N)[C@@H](O)[C@@H]1O [Paromomycin sulfate],-0.396,-0.465,-0.35,-0.208,-0.425,-0.447
C[C@@H](c1ncncc1F)[C@](O)(Cn1cncn1)c1ccc(F)cc1F [Voriconazole],-0.526,-0.198,-0.573,-0.527,-0.605,-0.411
Cc1cc(CC(=O)O)n(C)c1C(=O)c1ccc(Cl)cc1 [Zomepirac sodium salt],-0.359,0.635,-0.277,0.00846,-0.413,-0.439
O=C1NCN(c2ccccc2)C12CCN(CCCC(c1ccc(F)cc1)c1ccc(F)cc1)CC2 [Fluspirilen],2.78,1.04,1.65,1.64,4.57,4.14
COc1c(O[C@@H]2O[C@H](CO)[C@@H](O)[C@H](O)[C@H]2O)cc2c(c1OC)-c1ccc(SC)c(=O)cc1[C@@H](NC(C)=O)CC2 [Thiocolchicoside],-0.551,-0.233,-0.589,-0.789,-0.477,-0.471
CCC(C)(CN(C)C)OC(=O)c1ccccc1 (stereo not drawn) [Amyleine hydrochloride],-0.517,0.00392,-0.884,-0.337,-0.528,-0.471
C=CCc1ccccc1OCC(O)CNC(C)C (stereo not drawn) [Alprenolol hydrochloride],-0.146,-0.138,0.0188,0.141,-0.22,-0.133
